Compounds with a hit are over-represented: about 7.3% of the library has one in this group of screens.
FMDV inh = High Throughput Screening for Foot and Mouth Disease Virus Antivirals. 410,000 tested, 1.2% active. FMDV antiviral cell-based qHTS. AID 1159524, 2015. Potency, µM (top dose mostly 57.9 µM), actives largely listed as inhibitors; calls by dose curve; tested in HEK293T cells; further: read-out not given here; nearly all actives have a fitted effect of over 45% in size
HCV inhibitor = qHTS Assay for Inhibitors of Hepatitis C Virus (HCV); 340,000 tested, 3.4% active; Huh7.5.1 HCVcc-Cre infection, luciferase reporter, 44 h; Potency, µM (series often up to 41.8 µM), most hits filed as inhibitors; active means well fitted inhibition curve with a large enough effect; inconclusive means small, poorly fitted or top-dose-only effect, or another doubt; inactive means no such curve, though single readings can be large or run the other way
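Compounds are dispensed onto cells plated 4 h earlier at 1,000 per well, with HCVcc-Cre virus (about 0.5 moi) added next. Following 44 h of culture, luminescent signal is measured for 15 sec after 15 min with substrate at room temperature.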
VACV mCherry inh = qHTS for Stage-Specific Inhibitors of Vaccinia Orthopoxvirus: mCherry Reporter Primary qHTS; Vaccinia virus mCherry reporter infection, fluorescence; Potency, µM (titrated, usually from 36.5 µM), usual class: inhibitors; 310,000 tested, 0.63% active; AID 720579, 2013; calls by dose curve; tested in A549 cells; further: nearly all actives have a fitted effect of over 35% in size
HCMV antiviral = qHTS Assay for inhibitors of the human cytomegalovirus (HCMV); activity change, negative = inhibition, % at 57.5 µM; HFF cells, HCMV-luciferase reporter, 72 h; active compounds read low; 410,000 tested, 4.5% active; in the data active means activity change below about -60%; inconclusive means no clear call, values can overlap the other calls; inactive means above about -39%
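Screen run at 2 compound doses on HFFs infected with reporter HCMV, MOI 1 PFU/cell. Luciferase activity from cell lysates at 72 h post infection gave inhibition relative to buffer-only and Salinomycin wells.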
VACV Venus inh = qHTS for Stage-Specific Inhibitors of Vaccinia Orthopoxvirus: Venus Reporter Primary qHTS; Vaccinia virus Venus reporter expression, fluorescence; Potency, µM (doses to about 36.5 µM), hits mostly inhibitors; 330,000 tested, 0.46% active; AID 720580, 2013; calls by dose curve; tested in A549 cells; further: nearly all actives have a fitted effect of over 30% in size
Numbers stand for hits; 0 = inactive; ? = inconclusive; - = no result given; + = active, no number; ! = not active in a repeat; [ ] = another dose, or the depositor's remark.

SMILES	FMDV inh	HCV inhibitor	VACV mCherry inh	HCMV antiviral	VACV Venus inh
CCCC(=O)Oc1c(Sc2ccc(Cl)cc2)c(C)nn1-c1ccccc1	0	-	0[7.34 µM]	0	0[7.34 µM]
COc1ccc(CCNC(=O)CCc2c(C)nc3c(c(C)nn3-c3ccc(C)c(C)c3)c2C)cc1OC	?	-	0	0	0
COc1cc(CN(CC2CCCO2)C(=O)c2ccc(F)cc2)cc(OC)c1OC (configuration not stated)	0	-	0	0	0
CCOc1ccc(C(=O)Nc2ccc3oc(-c4cccc5ccccc45)nc3c2)cc1	0	-	?	?	0
Cn1nc(-c2ccncc2)nc2c(=O)n(C)c(=O)nc1-2	-	-	0.891µM	-	1µM
Cc1ccc(NC(=O)CSc2nn(-c3ccc(Cl)cc3)c(=S)s2)cc1S(=O)(=O)N(C)C	?	13µM	?	-83	?
COc1ccc(C)cc1NC(=O)CSc1nnc(COc2ccc(Cl)cc2)n1Cc1ccco1	0	?	-	-84	-
Cc1cc(C)cc(NC(=O)N2CCC(CN3CCc4ccccc4C3)CC2)c1	0	-	0	0	0
Cc1cc(C(=O)N(Cc2cc3cc4c(cc3nc2N2CCOCC2)CCC4)CC2CCCO2)c(=O)[nH]c1C (configuration not stated)	0	-	0	-	0
CCCCn1c(SCc2nnc(-c3ccccc3)o2)nc2c1c(=O)n(C)c(=O)n2C	0	-	0	-65.5	0
CC(NC(=O)NNC(N)=S)(C(F)(F)F)C(F)(F)F	0	0	?	0	28.2µM
Cc1ccc(CNC(=O)CC2(CC3=NS(=O)(=O)c4ccccc4N3)CCCC2)cc1	0	11µM	0	0	0
Cc1cc(C)c2nc(Nc3nc(CSc4nc5ccccc5[nH]4)cc(=O)[nH]3)nc(C)c2c1	?	?	0	-65.0	0
CC(=O)Nc1ccc(-c2ccnc3c2CC(C(=O)NCc2ccco2)O3)cc1 (configuration not stated)	0	-	?	-70.3	?
C[C@@H]1O[C@@H](O[C@@H]2C=C3CC[C@@H]4[C@@H](CC[C@]5(C)[C@H](c6ccc(=O)oc6)CC[C@@]45O)[C@@]3(C)CC2)[C@H](O)[C@H](O)[C@H]1O	-	-	10µM	-	6.31µM
CCOc1ccccc1NC(=O)Nc1cccc(C(C)=O)c1	0	7.08µM	-	0	-
CCN(CC)S(=O)(=O)c1ccc(C)c(NC(=S)Nc2cccc(S(=O)(=O)N3CCCCCC3)c2)c1	?	?	0	-76.6	0
COC(=O)CCN(Cc1ccc(OC)cc1OC)S(=O)(=O)c1ccccc1Br	-	-	-	0	-
COc1cccc(NC(=O)C2CCN(S(=O)(=O)c3c(C)noc3/C=C/c3cccs3)CC2)c1	?	-	0	?	0
COc1ccccc1NC(=O)CN1C(=O)C2(SCC(=O)N2c2ccc(F)c(F)c2)c2ccccc21 (configuration not stated)	0	-	0	0	0
CC1Cc2cc(S(=O)(=O)N3CCN(c4ccc(Cl)cc4)CC3)ccc2N1C(=O)C1CC1 (configuration not stated)	?	6.3µM	0	0	0
COc1cccc(Nc2nc(-c3sc(NC(=O)c4ccccc4)nc3C)cs2)c1	0	0	0	-60.6	?
CC(C)c1ccc(CN2C(=O)C(n3ccc4ccccc43)c3cc(F)ccc32)cc1 (configuration not stated)	-	-	-	0	-
CCOc1ccc(NC(=O)c2cc(S(=O)(=O)N3CCCCC3)c[nH]2)cc1	0	?	?	-65!	0
c1cncc(Nc2nc(-c3cccnc3)cs2)c1	0	?	0	0	0
SMILES	FMDV inh	HCV inhibitor	VACV mCherry inh	HCMV antiviral	VACV Venus inh
CC(C)c1ccc(C2NC(=S)NC3=C2C(=O)CC(C)(C)C3)cc1 (configuration not stated)	0	0	0	-71	0
COc1ccc(COC(=O)C2=C(C)NC(=O)NC2c2ccc(O)c(OC)c2)cc1 (configuration not stated)	-	0	0	-68	0
COc1cc(OC)c(-c2nnc3n(CCc4ccccc4)c(=O)c4ccccc4n23)cc1OC	-	0	-	0	-
O=C(Nc1ccccc1-c1nc2ccccc2[nH]1)c1ccc(S(=O)(=O)N2CCCCC2)cc1	0	0	-	0	-
CCS(=O)(=O)N1CCN(c2ccc([N+](=O)[O-])c(NC(C)c3ccccc3)c2)CC1 (configuration not stated)	0	?	-	?	0
CCC(=O)c1ccc(OCC(=O)NC2CCN(Cc3ccccc3)CC2)cc1	0	?	-	-105	-

Source: PubChem BioAssay (National Center for Advancing Translational Sciences (NCATS))
